Bioassay records from PubChem BioAssay.
This is a sample that favours compounds with a hit; in the whole collection about 3.9% have one here.
HSP90 refold inh: HSP90 refolding inhibition in rabbit reticulocyte lysate | luciferase refolding luminescence, 3 h | inhibition, % at 5.6 µM | 0.91% of 290,000 active | AID 1789;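 active = inhibition above the screen-wide mean plus 3 SD, computed separately per campaign, cut at about 16% in these data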;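 note: 0% = DMSO wells and 100% = 60 µM geldanamycin wells; inhibitors lower the luminescence because luciferase stays unfolded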
HIF-2a inh: blocks HIF-2a reporter activity. inhibition, % at 18.8 µM. 786-0 RCC cells HIF-2a reporter, luciferase luminescence, overnight. 0.72% of 360,000 active;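 active = inhibition of the luminescence signal of 40% or more relative to plate controls, in a single-dose primary screen at 18.75 µM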
TROY signal inh: TROY signaling inhibition. Q293 LMP1-TROYcd NF-kB luciferase reporter, 4 h. inhibition, % at 10 µM. 0.98% of 360,000 active;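 active = compounds whose plate-normalised and pattern-corrected inhibition of the luciferase reporter signal at the single screening dose is 50% or more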
C8 TRAIL sens: caspase-8 TRAIL sensitization; NB7+C8 cells + TRAIL, ATPlite viability luminescence; 1% of 360,000 active; inhibition (viability loss, TRAIL sensitization), % at 10 µM;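 active = compounds causing at least 50% loss of cell viability in the single-dose screen, relative to plate controls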
TWEAK-Fn14 inh: blocks TWEAK-Fn14 interaction in a reporter cell assay; inhibition, % at 10 µM; TWEAK-stimulated Fn14 reporter cells, luciferase luminescence, 8 h; 2% of 360,000 active; in the data active = inhibition above about 50%
aSyn 5UTR inh: MLPCN primary screen, SNCA 5' untranslated region; alpha-synuclein 5'UTR reporter, inhibitor activity; inhibition, % (tested at 7.5 µM); 0.82% of 300,000 active; in the data active = inhibition above about 60%;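 note: H4 neuroglioblastoma cells stably carrying SNCA 5'UTR luciferase fusion; 0% = DMSO wells and 100% = positive control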
HSP90 inh confirm: confirmation of HSP90 inhibitors. rabbit reticulocyte lysate, luciferase refolding luminescence, 3 h. inhibition, % at 5.9 µM. shares compounds with HSP90 refold inh. 64% of 2,300 active; in the data active = inhibition above about 18%;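 note: 0% = vehicle wells and 100% = reference inhibitor wells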
FLuc counter: blocks native firefly luciferase in HSP90 counter-screen; shares compounds with HSP90 refold inh; purified native firefly luciferase, luminescence; 48% of 2,300 active; inhibition, % at 5.9 µM; AID 1847;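 active = inhibition above the mean inhibition of all tested sample wells plus 3 SD, cut at about 10% in these data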;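 note: 0% = DMSO with luciferase and 100% = wells lacking luciferase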
Target sequence (P08659 whole entry, looked up): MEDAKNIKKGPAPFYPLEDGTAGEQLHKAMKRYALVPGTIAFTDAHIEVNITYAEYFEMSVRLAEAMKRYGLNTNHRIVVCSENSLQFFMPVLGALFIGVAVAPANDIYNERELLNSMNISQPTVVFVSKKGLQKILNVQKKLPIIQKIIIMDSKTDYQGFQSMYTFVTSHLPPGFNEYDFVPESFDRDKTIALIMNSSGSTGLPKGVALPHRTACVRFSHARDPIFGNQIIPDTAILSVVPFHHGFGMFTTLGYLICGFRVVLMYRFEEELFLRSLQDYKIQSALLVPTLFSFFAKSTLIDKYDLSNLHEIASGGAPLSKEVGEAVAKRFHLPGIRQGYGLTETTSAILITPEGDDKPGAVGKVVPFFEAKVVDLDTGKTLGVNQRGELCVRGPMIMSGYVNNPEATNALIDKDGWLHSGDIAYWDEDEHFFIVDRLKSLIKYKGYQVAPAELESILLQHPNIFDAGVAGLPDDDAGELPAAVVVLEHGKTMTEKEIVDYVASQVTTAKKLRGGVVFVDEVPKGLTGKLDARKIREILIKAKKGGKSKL
An asterisk follows results filed as active; / = no result shown.

SMILES	HSP90 refold inh	HIF-2a inh	TROY signal inh	C8 TRAIL sens	TWEAK-Fn14 inh	aSyn 5UTR inh	HSP90 inh confirm	FLuc counter
CCC(=O)Nc1nc(C)c(-c2csc(Nc3ccccn3)n2)s1	-7	-237	-5	1	-6	-122	/	/
Nc1ccc(Cc2ccc(N)c(O)c2)cc1O	24*	15	-11	-7	-45	/	14	-6
COCCNC(=O)C1CCCN(C(=O)/C=C/c2ccccc2)CC1 (stereo not drawn)	/	5	3	-8	11	/	/	/
O=C(c1ccco1)N1CCN(c2ccc([N+](=O)[O-])cc2F)CC1	-1	-52	1	-15	-2	-20	/	/
N/C(=N\OC(=O)/C=C/c1ccccc1)c1ccccn1	19*	-183	47	10	56*	-99	15	73*
C=CCn1c(SCC(=O)NCCOC)nnc1-c1cc2c(s1)CCC(CC)C2 (stereo not drawn)	52*	-43	-23	13	-25	3	2	-12
O=C(NNC(=S)NC(=O)c1cccnc1)c1ccc(F)cc1	28*	9	24	16	18	-11	1	-2
COC(=O)c1ccc(N=Nc2c(C)[nH]n(-c3ccccc3)c2=O)cc1	26*	-25	3	-7	-10	25	30*	-4
Cc1ccc(NC(=O)c2ccc3c(c2)OCCO3)cc1C	42*	18	47	76*	85*	74*	68*	61*
Cc1ccc(NC(=O)c2cc3ccccc3oc2=N)cc1	55*	-114	38	49	98*	82*	20*	31*
O=C1N(Cc2ccccc2)c2ccc(Br)cc2[C@]12C[C@H](O)CO2	/	-2	/	2	/	/	/	/
Cc1ccc(OCc2ccc(C(=O)N3CCCC3)o2)c([N+](=O)[O-])c1	-6	-101	5	-3	7	4	/	/
COc1cccc(NC(=O)C2(C)CCN2C(=O)CC2CC2)c1 (stereo not drawn)	/	2	5	-8	11	/	/	/
Cc1ccc(CSCC(Nc2ccc(C(=O)O)cc2[N+](=O)[O-])C(=O)O)cc1 (stereo not drawn)	25*	2	-5	-22	21	-12	-3	-5
C[C@H]1CN([C@@H](C)CO)C(=O)c2cc(NC(=O)C3CCCCC3)ccc2O[C@H]1CN(C)S(=O)(=O)c1ccccc1	/	14	11	3	-1	/	/	/
CCCCNC(=O)c1nc(C2CCN(S(=O)(=O)c3ccccc3C(F)(F)F)CC2)oc1-c1cccc(C(F)(F)F)c1	/	7	-6	0	5	/	/	/
COc1cccc(C(=O)Nc2ccc(NC(=O)C(C)(C)C)cn2)c1	33*	-21	65*	77*	75*	39	48*	37*
CCOc1ccccc1N(CC(=O)N1CCN(Cc2ccccc2)CC1)S(=O)(=O)c1ccccc1	/	19	-3	-16	11	/	/	/
CCN(CC)CCN(C(=O)c1ccc2ncsc2c1)c1nc2cc3c(cc2s1)OCO3	34*	-106	-75	7	-41	-24	34*	16*
O=C(NCc1ccc(F)cc1)c1cc(C2CCCN(C(=O)c3ccc4ccccc4c3)C2)on1 (stereo not drawn)	/	13	17	12	6	/	/	/
O=C(C(=O)N1CCC(Cc2ccccc2)CC1)c1ccccc1Br	/	1	/	-4	/	/	/	/
CCN(CC)CCN(C(=O)c1ccc(Br)s1)c1nc2cc3c(cc2s1)OCCO3	51*	-90	-34	-13	0	-13	-3	-17
O=C(OCc1ccc(Br)cc1)c1cc([N+](=O)[O-])ccc1N1CCOCC1	/	12	-23	17	0	/	/	/
COc1cc(NC(=O)c2ccc(Cl)cc2)c(Cl)cc1NC(=O)c1cccnc1	45*	-7	-14	-1	-23	29	0	-9
COCCn1c(C)cc(/C=C2/NC(=O)N(c3cccc(Cl)c3)C2=O)c1C	10	-14	81*	-4	82*	-133	/	/
CCc1ccccc1N(CC(=O)N1CCCC1)S(C)(=O)=O	22*	24	0	2	4	2	-3	-2
C=CC(=O)Nc1cccc(CN2C(=O)N(c3cc(OC)cc(OC)c3)Cc3cnc(NCCCCN(CC)CC)nc32)c1	/	26	-6	-11	-37	/	/	/
Cc1[nH]c2ccccc2c1C(C#N)(C#N)C1C(=O)c2ccccc2C1=O	77*	3	53*	14	97*	-2	79*	-24
